According to PubChem BioAssay (Tox21):
Records with an inconclusive call do not appear. Active and inactive are the calls of the source. Unless noted, the call rests on the fitted dose curve.

Tests used:
[1] = Nuclear factor erythroid 2-related factor 2/antioxidant responsive element (Nrf2/ARE) small molecule agonists: luciferase reporter gene qHTS assay in human keratinocytes (AID 1919969); further: nearly all actives have a fitted effect of over 35% in size; further: potency means the concentration at half of the fitted maximal effect
[2] = target: Gonadotropin-releasing hormone receptor (Homo sapiens) (UniProt P30968); test: Human gonadotropin-releasing hormone receptor (GnRHR) small molecule agonists, calcium flux assay in GnRHR-HEK293 cells (AID 1920063); further: nearly all actives have a fitted effect of over 35% in size; further: potency means the concentration at half of the fitted maximal effect
Summary of the method: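 Fluorescence kinetics (480 nm excitation, 540 nm emission; 3 min, 1 s steps) report calcium mobilisation in human GnRHR-HEK293 cells in agonist mode. Dye incubation: 1 h, 37 C.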

[3] = G protein-coupled receptor (GPCR) small molecule agonists, calcium flux assay: HEK293 wild type cell line counter screen (AID 1920065); further: potency means the concentration at half of the fitted maximal effect
Summary of the method: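 Readout: fluorescence at 480 nm excitation/540 nm emission, sampled at 1 s intervals for 3 min. Cells had been cultured 18 h, then dye-loaded 1 h at 37 C before compound or ATP addition.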

[4] = p53 small molecule agonists, cell-based qHTS assay with rat liver microsomes (AID 1963578)
Summary of the method: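 Agonist mode in p53RE-bla reporter cells, with compounds co-incubated 16 h at 37 C alongside 0.5 mg/mL rat liver microsomes and 0.5 mg/mL NADPH (final), followed by a 2 h LiveBLAzer detection step.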

[5] = p53 small molecule agonists, cell-based qHTS assay with rat liver microsomes: qHTS cell viability counter screen (AID 1963580); further: nearly all actives have a fitted effect of over 45% in size
Summary of the method: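 p53RE-bla HCT-116 cells (4,000/well) rested 5 h at 37 C, then given Tox21 compounds in DMSO with rat liver microsomes (0.5 mg/mL final) plus NADPH (0.5 mg/mL final) for 16 h at 37 C. Viability read by CellTiter-Glo luminescence after 30 min at room temperature.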

[6] = p53 small molecule agonists, cell-based qHTS assay: qHTS cell viability counter screen (AID 1963581); further: nearly all actives have a fitted effect of over 45% in size
Summary of the method: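 In the same plates used for the p53 bla reporter, HCT-116 cells given compounds for 16 h at 37 C received CellTiter-Glo; luminescence was recorded 30 min later at room temperature.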

[7] = p53 small molecule agonists, cell-based qHTS assay (AID 1963582; active means well fitted activation curve with a large enough effect in the signal ratio in the repeat runs, not every such curve was filed as active; the % refers to the signal ratio)
Summary of the method: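 Compounds are pin-transferred in DMSO onto p53RE-bla cells and incubated 16 h at 37 C. The B/G FRET beta-lactamase substrate is then applied for 2 h at RT and fluorescence recorded.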

[8] = target: 5-hydroxytryptamine receptor 2A (Homo sapiens) (UniProt P28223); test: 5-hydroxytryptamine receptor 2A (HTR2A) small molecule agonists, cell-based qHTS assay (AID 1963587); further: nearly all actives have a fitted effect of over 30% in size; further: potency means the concentration at half of the fitted maximal effect
Summary of the method: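 HTR2A-CHO cells, plated 18 h at 37 C/5% CO2, dye-loaded 1 h at 37 C; compounds in DMSO added by pin tool (agonist mode). Intracellular calcium flux read as kinetic fluorescence on FDSS over 2 min at 1 s intervals.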

[9] = target: Muscarinic acetylcholine receptor M1 (Homo sapiens) (UniProt P11229); test: Cholinergic receptor muscarinic 1 (CHRM1) small molecule agonists, cell-based qHTS assay (AID 1963589); further: nearly all actives have a fitted effect of over 35% in size; further: potency means the concentration at half of the fitted maximal effect
Summary of the method: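 Each compound was tested at 15 concentrations across three independent runs on dye-loaded CHO cells stably expressing human CHRM1, reading intracellular calcium fluorescence kinetically at 1 sec intervals.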

[10] = target: Beta-2 adrenergic receptor (Homo sapiens) (UniProt P07550); test: Adrenergic beta2 receptor (ADRB2) small molecule antagonists, cell-based qHTS assay (AID 1963592); further: nearly all actives have a fitted effect of over 50% in size; further: potency means the concentration at half of the fitted maximal effect; on activity change, negative = inhibition: series mostly up to about 92 µM
Summary of the method: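 Cells (CHO, stable ADRB2 overexpression) incubated 18-20hr at 37C; compounds added from DMSO; agonist mix (1nM isoproterenol, 100uM IBMX, 25uM Ro-20-1724) added; 0.5hr RT; d2-cAMP and anti-cAMP-cryptate added; 1hr RT; 665/615 nm read.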

[11] = target: Beta-2 adrenergic receptor (Homo sapiens) (UniProt P07550); test: Adrenergic beta2 receptor (ADRB2) small molecule agonists, cell-based qHTS assay (AID 1963593);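 further: CHO cells stably overexpressing human ADRB2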
Summary of the method: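 CHO cells stably over-expressing ADRB2 were plated overnight at 37C, then dosed with compounds plus a stimulation mix containing 100uM IBMX and 25uM Ro-20-1724 for 0.5hr at room temperature. cAMP was measured by HTRF competition, 1hr.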

[12] = target: D(2) dopamine receptor (Homo sapiens) (UniProt P14416); test: Dopamine D2 receptor (DRD2) small molecule agonists, cell-based qHTS assay (AID 1963594); further: nearly all actives have a fitted effect of over 35% in size; further: potency means the concentration at half of the fitted maximal effect
Summary of the method: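 HEK293 cells stably expressing DRD2 were cultured 24 h at 37 C, then given Ro20-1724 (0.1 mM final) and compounds for 10 min at room temperature. NKH477 (200nM) was then added for 30 min. cAMP was read by HTRF.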

[13] = p53 small molecule agonists, cell-based qHTS assay with human liver microsomes (AID 1963577);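 further: p53 response element beta-lactamase reporter cells with liver microsomes plus NADPH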
Summary of the method: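 In this qHTS, p53 response-element beta-lactamase cells receive test compound together with a microsome/NADPH activating system (0.5 mg/mL final each) and are incubated 16 h at 37 C before LiveBLAzer fluorescence detection.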

[14] = p53 small molecule agonists, cell-based qHTS assay with human liver microsomes: qHTS cell viability counter screen (AID 1963579); further: nearly all actives have a fitted effect of over 45% in size
Summary of the method: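 Metabolically activated exposure: compounds, human liver microsomes and NADPH (0.5 mg/mL final apiece) were added to p53RE-bla cells seeded 5 h earlier, left 16 h at 37 C, and then assessed for viability by CellTiter-Glo luminescence.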

[15] = target: 5-hydroxytryptamine receptor 2A (Homo sapiens) (UniProt P28223); test: 5-hydroxytryptamine receptor 2A (HTR2A) small molecule antagonists, cell-based qHTS assay (AID 1963586); further: nearly all actives have a fitted effect of over 45% in size
Summary of the method: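 Antagonist-mode intracellular calcium assay: DOI (4 nM) added after 5 min compound pre-incubation at room temperature to dye-loaded HTR2A-CHO cells. Fluorescence followed for 3 min, sampled every second.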

[16] = cAMP Responsive Elements (CRE) small molecule agonists, cell-based qHTS assay (AID 1963590)
Summary of the method: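 Cell line: CRE-bla HEK 293T; medium DMEM/10% dialyzed FBS/0.1 mM NEAA/1 mM pyruvate/25 mM HEPES; 3 h compound exposure; beta-lactamase FRET readout after 2 h substrate loading at RT.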

[17] = cAMP Responsive Elements (CRE) small molecule antagonists, cell-based qHTS assay (AID 1963591; active means well fitted inhibition curve with a large enough effect in the signal ratio in the repeat runs, not every such curve was filed as active; the % refers to the signal ratio)
Summary of the method: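 Inhibition of NKH477-driven (0.25 uM final) CRE-beta-lactamase signal in HEK293T cells, 3 h compound exposure at 37 °C, detected by FRET substrate fluorescence.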

[18] = target: D(2) dopamine receptor (Homo sapiens) (UniProt P14416); test: Dopamine D2 receptor (DRD2) small molecule antagonists, cell-based qHTS assay (AID 1963595; active means well fitted inhibition curve with a large enough effect in the signal ratio in the repeat runs, with a control signal flat; the % refers to the signal ratio)
Summary of the method: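 DRD2-HEK293; 0.1 mM Ro20-1724; cpd 10 min RT; NKH477 200 nM + quinpirole 12 nM, 30 min RT; HTRF cAMP (cAMP-d2/anti-cAMP cryptate), 665/620 nm ratio after 1 h.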

[19] = target: Muscarinic acetylcholine receptor M1 (Homo sapiens) (UniProt P11229); test: Cholinergic receptor muscarinic 1 (CHRM1) small molecule antagonists, cell-based qHTS assay (AID 1963588); further: nearly all actives have a fitted effect of over 40% in size
Summary of the method: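 CHRM1-CHO calcium-flux assay, antagonist mode. Cells were seeded 18 h, dye-loaded 1 h at 37 C and given compound for 5 min at RT, then acetylcholine was added at 50nM. FDSS fluorescence was read 3 min; 15 concentrations, three runs.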

[20] = target: KiSS-1 receptor (Homo sapiens) (UniProt Q969F8); test: Human kisspeptin (KISS1R) small molecule agonists, calcium flux assay in KISS1R-HEK293 cells (AID 1920064; active means well fitted activation curve with a large enough effect in the repeat runs)
Summary of the method: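 Measures KISS1R agonism through calcium-sensitive dye fluorescence in stably transfected HEK293 cells, read for 3 min after pin-tool compound delivery; 15-point titrations in triplicate.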
On the % scale 0 is the no-effect control and ±100 the full control effect.

Sequence of 5-hydroxytryptamine receptor 2A (Homo sapiens) (P28223 whole entry, looked up): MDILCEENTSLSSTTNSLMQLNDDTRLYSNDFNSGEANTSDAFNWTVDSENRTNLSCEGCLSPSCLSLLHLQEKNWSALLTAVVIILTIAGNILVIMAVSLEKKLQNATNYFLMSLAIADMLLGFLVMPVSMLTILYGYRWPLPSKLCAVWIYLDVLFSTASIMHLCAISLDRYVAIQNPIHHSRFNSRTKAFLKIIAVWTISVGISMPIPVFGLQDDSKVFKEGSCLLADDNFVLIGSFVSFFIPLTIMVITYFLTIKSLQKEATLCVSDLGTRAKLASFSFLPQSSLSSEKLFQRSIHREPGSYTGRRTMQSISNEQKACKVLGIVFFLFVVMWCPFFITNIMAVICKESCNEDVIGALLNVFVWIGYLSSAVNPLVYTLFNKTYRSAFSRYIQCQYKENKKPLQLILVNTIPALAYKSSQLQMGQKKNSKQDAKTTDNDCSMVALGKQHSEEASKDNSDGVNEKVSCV
Sequence of Beta-2 adrenergic receptor (Homo sapiens) (P07550 whole entry, looked up): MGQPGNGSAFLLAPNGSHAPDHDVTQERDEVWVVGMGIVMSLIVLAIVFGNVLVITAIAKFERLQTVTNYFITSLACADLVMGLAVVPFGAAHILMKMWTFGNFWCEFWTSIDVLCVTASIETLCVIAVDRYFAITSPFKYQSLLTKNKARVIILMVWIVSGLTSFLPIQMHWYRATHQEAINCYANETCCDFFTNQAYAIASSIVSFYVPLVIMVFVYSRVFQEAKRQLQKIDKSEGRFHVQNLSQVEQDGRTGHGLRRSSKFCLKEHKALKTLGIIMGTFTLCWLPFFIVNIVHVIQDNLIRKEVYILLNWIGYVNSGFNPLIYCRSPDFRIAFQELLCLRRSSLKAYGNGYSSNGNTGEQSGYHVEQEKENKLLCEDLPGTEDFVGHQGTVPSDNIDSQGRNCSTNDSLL
Sequence of Muscarinic acetylcholine receptor M1 (Homo sapiens) (P11229 whole entry, looked up): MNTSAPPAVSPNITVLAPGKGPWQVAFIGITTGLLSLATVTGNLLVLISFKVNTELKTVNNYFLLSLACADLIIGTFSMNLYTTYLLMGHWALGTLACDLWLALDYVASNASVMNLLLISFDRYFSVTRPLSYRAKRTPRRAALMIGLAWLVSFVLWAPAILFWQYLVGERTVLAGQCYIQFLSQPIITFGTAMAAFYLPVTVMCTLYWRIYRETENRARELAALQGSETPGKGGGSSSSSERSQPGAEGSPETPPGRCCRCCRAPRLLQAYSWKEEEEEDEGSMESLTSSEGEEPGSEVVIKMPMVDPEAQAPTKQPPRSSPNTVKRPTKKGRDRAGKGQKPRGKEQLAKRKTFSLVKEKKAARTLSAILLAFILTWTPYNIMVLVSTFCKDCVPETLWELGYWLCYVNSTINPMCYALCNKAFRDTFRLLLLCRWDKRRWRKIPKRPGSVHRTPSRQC
Sequence of Gonadotropin-releasing hormone receptor (Homo sapiens) (P30968 whole entry, looked up): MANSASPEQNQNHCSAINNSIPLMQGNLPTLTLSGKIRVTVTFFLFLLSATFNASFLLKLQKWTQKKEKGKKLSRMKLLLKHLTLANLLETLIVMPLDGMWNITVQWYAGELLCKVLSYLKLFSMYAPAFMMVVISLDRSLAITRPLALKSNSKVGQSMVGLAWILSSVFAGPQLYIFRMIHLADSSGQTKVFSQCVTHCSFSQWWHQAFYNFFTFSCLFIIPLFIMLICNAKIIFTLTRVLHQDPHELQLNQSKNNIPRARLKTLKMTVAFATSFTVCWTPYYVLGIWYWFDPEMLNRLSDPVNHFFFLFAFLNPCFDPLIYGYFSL
Sequence of D(2) dopamine receptor (Homo sapiens) (P14416 whole entry, looked up): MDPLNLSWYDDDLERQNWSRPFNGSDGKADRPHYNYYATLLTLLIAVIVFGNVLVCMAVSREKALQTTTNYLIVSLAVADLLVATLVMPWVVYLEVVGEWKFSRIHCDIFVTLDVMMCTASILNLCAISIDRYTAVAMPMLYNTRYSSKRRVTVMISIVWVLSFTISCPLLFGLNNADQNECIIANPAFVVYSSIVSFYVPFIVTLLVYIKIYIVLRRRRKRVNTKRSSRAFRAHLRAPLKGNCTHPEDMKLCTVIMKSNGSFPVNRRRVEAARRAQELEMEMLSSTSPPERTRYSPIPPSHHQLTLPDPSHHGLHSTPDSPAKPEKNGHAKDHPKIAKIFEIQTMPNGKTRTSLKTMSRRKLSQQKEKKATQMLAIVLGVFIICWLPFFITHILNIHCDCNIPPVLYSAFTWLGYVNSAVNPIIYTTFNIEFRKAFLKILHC
Sequence of KiSS-1 receptor (Homo sapiens) (Q969F8 whole entry, looked up): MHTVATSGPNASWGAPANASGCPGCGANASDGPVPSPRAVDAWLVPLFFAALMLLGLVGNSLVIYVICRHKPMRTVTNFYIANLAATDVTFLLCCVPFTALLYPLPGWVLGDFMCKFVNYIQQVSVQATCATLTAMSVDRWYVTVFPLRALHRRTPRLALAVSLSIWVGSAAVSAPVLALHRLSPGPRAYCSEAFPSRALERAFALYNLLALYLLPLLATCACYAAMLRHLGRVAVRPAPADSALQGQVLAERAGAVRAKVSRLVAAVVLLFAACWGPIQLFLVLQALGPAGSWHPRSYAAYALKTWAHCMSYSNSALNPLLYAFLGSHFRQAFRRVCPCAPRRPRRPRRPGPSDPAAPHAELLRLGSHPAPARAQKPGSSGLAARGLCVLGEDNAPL

CN(C)C(=O)NC1(c2ccccc2)CCN(CC[C@@]2(c3ccc(F)c(F)c3)CN(C(=O)c3ccccc3)CCO2)CC1
inactive: Potency [1] | Potency [2] | Potency [3] | Potency [4] | Potency [5] | Potency [6] | Potency [7] | Potency [8] | Potency [9] | Potency [10] | Potency [11] | Potency [12]

CCc1cc(C(C)(C)C)c(O)c(C(C)(C)C)c1
inactive: Potency [2] | Potency [3] | Potency [13] | Potency [4] | Potency [14] | Potency [5] | Potency [6] | Potency [7] | Potency [15] | Potency [8] | Potency [9] | Potency [16] | Potency [17] | Potency [10] | Potency [11] | Potency [12] | Potency [18]
active: Potency [1] 34.7 µM

C#C[C@]1(OC(C)=O)CC[C@H]2[C@@H]3CCC4=C/C(=N/O)CC[C@@H]4[C@H]3CC[C@@]21CC
inactive: Potency [1] | Potency [2] | Potency [3] | Potency [4] | Potency [14] | Potency [5] | Potency [6] | Potency [15] | Potency [8] | Potency [9] | Potency [17] | Potency [12] | Potency [18]

O=C(/C=C/c1ccc(O)c(O)c1)O[C@@H](C(=O)O)[C@@H](OC(=O)/C=C/c1ccc(O)c(O)c1)C(=O)O
inactive: Potency [1] | Potency [2] | Potency [3] | Potency [13] | Potency [4] | Potency [14] | Potency [5] | Potency [6] | Potency [7] | Potency [8] | Potency [19] | Potency [9] | Potency [16] | Potency [17] | Potency [10]

COC1=C(OC)C(=O)C(CCCCCCCCCCO)=C(C)C1=O
active: Potency [1] 10.6 µM
inactive: Potency [2] | Potency [20] | Potency [14] | Potency [5] | Potency [17] | Potency [10] | Potency [11] | Potency [18]

C[n+]1c2cc(N)ccc2cc2ccc(N)cc21 (tested in a mixture with another compound)
inactive: Potency [14] | Potency [6] | Potency [15]
active: Potency [1] 6.68 µM | Potency [2] 16.9 µM | Potency [3] 16.9 µM | Potency [8] 19 µM | Potency [9] 19 µM

COc1cc2ncnc(Nc3cccc(Cl)c3)c2cc1OC
inactive: activity, positive = activation [1] -25.9% [at 19 µM] | activation [20] 1.01% [at 15.8 µM] | activation [3] -0.385% [at 11.8 µM] | activation [13] -11.3% [at 13.5 µM] | activation [4] -0.041% [at 13.6 µM] | activity change, negative = cytotoxicity [14] -15.6% [at 13.5 µM] | activity change, negative = cytotoxicity [5] -3.32% [at 13.5 µM] | activity change, negative = cytotoxicity [6] -12.1% [at 13.5 µM] | activity, negative = inhibition [15] 2.95% [at 12.7 µM] | activation [8] -3.99% [at 15.9 µM] | activity, negative = inhibition [19] -4.44% [at 12.6 µM] | activation [9] -1.11% [at 15.8 µM] | activity change, negative = inhibition [10] -2.49% [at 19 µM] | activation [12] -4.16% [at 19 µM] | activity change, negative = inhibition [18] -0.58% [at 18.9 µM]

O=C1OC2(c3ccccc31)c1ccc(O)c(Br)c1Oc1c2ccc(O)c1Br
inactive: Potency [1] | Potency [14] | Potency [6] | Potency [15] | Potency [19]
active: Potency [2] 13.8 µM | Potency [3] 19.5 µM | Potency [8] 1.55 µM | Potency [9] 24.5 µM | Potency [10] 68.6 µM | Potency [12] 15.4 µM
